Six molecules from PubChem BioAssay can be followed below.

The subject of experiment [1] is Plasmodium falciparum Sir2 (PF13_0152, Sir2A). Kind of experiment: Plasmodium falciparum Sir2A binding compounds – biochemical, small-molecule microarray, 635 nm fluorescence, primary screen (AID 1098).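 Also: score merges spot fluorescence intensity with its signal-to-noise ratio.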 Conditions: fluorescence 635 nm, higher = more signal.
Experiment [2] in a line: probe aDKK1 binding to arrayed compounds – biochemical, biotinylated probe, 635/667 nm fluorescence, primary screen (AID 1099).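 Also: score merges 667nm spot fluorescence with signal to noise across triplicate slides.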 Conditions: small-molecule microarray, higher = more signal.
Experiment [3] in a line: probe aCHRDL2 binding to arrayed compounds – biochemical, biotinylated probe, 635/667 nm fluorescence, primary screen (AID 1100). Conditions: small-molecule microarray, higher = more signal.
Experiment [4] can be described thus: change in splice reporter luminescence, either direction, cell-based, HEK293, spliceosome inhibition project, primary screen (AID 1101).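 Also: HEK293 cells carrying a splicing-competent luciferase reporter gene; test concentration not given here.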 The conditions noted are these: HEK293 splicing luciferase reporter, 24 h, higher = more signal, called active from +8 up or from −8 down.
The target of experiment [5] is Fibroblast growth factor 10 (Homo sapiens) (UniProt O15520). Kind of experiment: compounds binding fibroblast growth factor 10 – biochemical, small-molecule microarray, 635 nm fluorescence, primary screen (AID 1102). Conditions: FGF10 binding, fluorescence 635 nm, higher = more signal.
Experiment [6] deals with glycogen synthase kinase-3 (GSK3A per assay name; protocol says GSK3B). In words: compounds binding glycogen synthase kinase-3 – biochemical, small-molecule microarray, 635 nm fluorescence, GSK3A, primary screen (AID 1103). Also: the record names both GSK3A and GSK3B. The conditions noted are these: fluorescence 635 nm, higher = more signal.
The target of experiment [7] is Epidermal growth factor receptor (Homo sapiens) (UniProt P00533). In words: compounds binding epidermal growth factor receptor – biochemical, small-molecule microarray, 635 nm fluorescence, primary screen (AID 1104).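 Also: score merges 667 nm emission intensity with spot signal to noise over triplicate slides.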 Conditions: EGFR binding, higher = more signal.
Experiment [8] addresses Follistatin-related protein 3 (Homo sapiens) (UniProt O95633). Kind of experiment: compounds binding follistatin-related protein 3 – biochemical, small-molecule microarray, 635 nm fluorescence, primary screen (AID 1105).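 Also: score merges emission near 667 nm and signal to noise per printed spot across three slides.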 Conditions: FSTL3 binding, higher = more signal.
Experiment [9] deals with Dickkopf-related protein 1 (Homo sapiens) (UniProt O94907). In words: small molecules binding DKK1 protein – biochemical, small-molecule microarray, 635 nm fluorescence scan, primary screen (AID 1106).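 Also: score merges emission near 667 nm with signal to noise over three replicate slides.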 The conditions noted are these: higher = more signal.
Experiment [10] deals with Inhibin beta A chain (activin A). In words: small molecules binding activin A – biochemical, small-molecule microarray, 635 nm fluorescence scan, primary screen (AID 1107).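 Also: mouse activin A protein probed at 4.33 µg/mL on printed slides; score merges bound-protein fluorescence near 667 nm with spot signal-to-noise.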 The conditions noted are these: INHBA, higher = more signal.
For experiment [11], the system named is Human papillomavirus type 1a protein E7 (residues 44-93). Kind of experiment: small molecules binding HPV E7 44-93 – biochemical, small-molecule microarray, residues 44-93, 635 nm fluorescence, primary screen (AID 1108).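 Also: E7 fragment applied at 1 µg/mL in TBST for 1 h at 4 C; score combines spot fluorescence with its signal to noise ratio.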 Conditions: fluorescence 635 nm, higher = more signal.
Experiment [12] in a line: hepatitis C replication reporter changes, two-sided – Huh7 cells, luciferase reporter, HCV replication inhibitor project, primary screen (AID 1109).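 Also: huh7 hepatoma cells harbouring a luciferase neomycin HCV replicon reporter; luciferase luminescence as measure of HCV replicon replication; test concentration not given here.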 Conditions: Huh7 HCV replicon luciferase reporter, 48 h; higher = more signal.
Experiment [13] deals with Left-right determination factor 2 (Homo sapiens) (UniProt O00292). Kind of experiment: small molecules binding LEFTY2 protein – biochemical, small-molecule microarray, 635 nm fluorescence scan, primary screen (AID 1110). Conditions: higher = more signal.
The target of experiment [14] is Calmodulin-1 (Homo sapiens) (UniProt P0DP23). Kind of experiment: small molecules binding calmodulin-1 with EGTA – biochemical, small-molecule microarray, Cy5-labelled CALM1, profiling panel (AID 1111).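 Also: labelled calmodulin applied in Tris saline Tween buffer holding calcium plus EGTA and DTT.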 The conditions noted are these: Cy5-CALM1 binding fluorescence, higher = more signal.
Experiment [15] has the same target. Kind of experiment: small molecules binding Ca-loaded calmodulin-1 – biochemical, small-molecule microarray, Cy5-labelled CALM1, plus calcium, artefact control for SMM control-protein annotation, profiling panel (AID 1112).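 Also: score merges spot fluorescence with signal to noise from triplicate slides.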 Conditions: Cy5-CALM1 binding fluorescence, higher = more signal.
A short description of experiment [16]: probe aWnt5a binding to arrayed compounds – biochemical, biotinylated probe, 635/667 nm fluorescence, primary screen (AID 1113).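 Also: score merges 667 nm fluorescence intensity with signal-to-noise per printed feature.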 Conditions: small-molecule microarray, higher = more signal.
Experiment [17] can be described thus: probe aShh binding to arrayed compounds – biochemical, biotinylated probe, 635/667 nm fluorescence, primary screen (AID 1114).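 Also: probe is biotin-labelled aShh protein from a stem cell growth factor screen; measures binding of labelled protein to compounds printed on the slide; score merges feature fluorescence at 667 nm with signal-to-noise.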 Conditions: small-molecule microarray, higher = more signal.
Experiment [18] can be described thus: probe aNog binding to arrayed compounds – biochemical, biotinylated probe, 635/667 nm fluorescence, primary screen (AID 1115).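 Also: probe is biotinylated aNog protein used at 0.15 µg/mL for 1 h at 4 C; z-score combines 667 nm fluorescence of each spot with its signal to noise.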 Conditions: small-molecule microarray, higher = more signal.
Experiment [19] deals with Torsin-1A-interacting protein 1 (Homo sapiens) (UniProt Q5JTV8). In words: compound microarray binding of lysate hLAP1 – cell lysate, small-molecule microarray, COS7 lysate, 635/667 nm fluorescence, primary screen (AID 1116). Conditions: 635 nm fluorescence, higher = more signal.
In experiment [20] the target is Alpha-bungarotoxin (Bungarus multicinctus) (UniProt P60615). Kind of experiment: compounds binding labelled alpha-BTX control protein – biochemical, small-molecule microarray, Alexa647 label, 635/667 nm fluorescence, artefact control for SMM control protein annotation, profiling panel (AID 1117). The conditions noted are these: alpha-BTX-A647 binding fluorescence, higher = more signal.

Each structure is given as a SMILES string. The source made the active and inactive calls.

Chain of Torsin-1A-interacting protein 1 (Homo sapiens) (Q5JTV8 whole entry, looked up): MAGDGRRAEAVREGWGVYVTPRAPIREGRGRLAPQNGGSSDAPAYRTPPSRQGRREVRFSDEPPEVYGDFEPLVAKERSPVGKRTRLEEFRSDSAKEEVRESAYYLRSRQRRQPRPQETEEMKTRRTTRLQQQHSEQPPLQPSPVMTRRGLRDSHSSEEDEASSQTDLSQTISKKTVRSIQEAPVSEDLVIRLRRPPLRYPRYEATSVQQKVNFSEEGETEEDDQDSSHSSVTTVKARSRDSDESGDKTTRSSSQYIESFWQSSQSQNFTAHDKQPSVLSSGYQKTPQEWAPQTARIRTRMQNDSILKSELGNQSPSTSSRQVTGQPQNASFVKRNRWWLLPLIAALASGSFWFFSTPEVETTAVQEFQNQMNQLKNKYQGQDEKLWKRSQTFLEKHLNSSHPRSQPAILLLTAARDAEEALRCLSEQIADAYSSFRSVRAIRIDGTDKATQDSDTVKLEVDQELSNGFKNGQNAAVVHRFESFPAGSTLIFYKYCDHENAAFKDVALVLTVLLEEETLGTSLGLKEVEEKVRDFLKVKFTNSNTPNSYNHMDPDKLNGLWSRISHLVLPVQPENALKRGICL
Chain of Dickkopf-related protein 1 (Homo sapiens) (O94907 whole entry, looked up): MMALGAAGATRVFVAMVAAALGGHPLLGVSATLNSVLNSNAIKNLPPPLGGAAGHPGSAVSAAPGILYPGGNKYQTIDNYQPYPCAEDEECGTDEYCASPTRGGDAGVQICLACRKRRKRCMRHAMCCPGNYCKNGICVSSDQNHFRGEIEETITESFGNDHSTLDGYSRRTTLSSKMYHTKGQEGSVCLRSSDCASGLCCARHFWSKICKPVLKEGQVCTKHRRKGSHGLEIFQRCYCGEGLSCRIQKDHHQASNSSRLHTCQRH
Chain of Alpha-bungarotoxin (Bungarus multicinctus) (P60615 whole entry, looked up): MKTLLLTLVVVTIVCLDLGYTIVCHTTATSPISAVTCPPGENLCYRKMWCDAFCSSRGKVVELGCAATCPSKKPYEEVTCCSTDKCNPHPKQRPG
Chain of Fibroblast growth factor 10 (Homo sapiens) (O15520 whole entry, looked up): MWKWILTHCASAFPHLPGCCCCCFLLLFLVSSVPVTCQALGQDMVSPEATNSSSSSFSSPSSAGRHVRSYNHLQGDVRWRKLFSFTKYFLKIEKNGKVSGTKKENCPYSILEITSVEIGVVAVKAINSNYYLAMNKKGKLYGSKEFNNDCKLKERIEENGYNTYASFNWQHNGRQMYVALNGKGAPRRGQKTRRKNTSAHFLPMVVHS
Chain of Epidermal growth factor receptor (Homo sapiens) (P00533 whole entry, looked up): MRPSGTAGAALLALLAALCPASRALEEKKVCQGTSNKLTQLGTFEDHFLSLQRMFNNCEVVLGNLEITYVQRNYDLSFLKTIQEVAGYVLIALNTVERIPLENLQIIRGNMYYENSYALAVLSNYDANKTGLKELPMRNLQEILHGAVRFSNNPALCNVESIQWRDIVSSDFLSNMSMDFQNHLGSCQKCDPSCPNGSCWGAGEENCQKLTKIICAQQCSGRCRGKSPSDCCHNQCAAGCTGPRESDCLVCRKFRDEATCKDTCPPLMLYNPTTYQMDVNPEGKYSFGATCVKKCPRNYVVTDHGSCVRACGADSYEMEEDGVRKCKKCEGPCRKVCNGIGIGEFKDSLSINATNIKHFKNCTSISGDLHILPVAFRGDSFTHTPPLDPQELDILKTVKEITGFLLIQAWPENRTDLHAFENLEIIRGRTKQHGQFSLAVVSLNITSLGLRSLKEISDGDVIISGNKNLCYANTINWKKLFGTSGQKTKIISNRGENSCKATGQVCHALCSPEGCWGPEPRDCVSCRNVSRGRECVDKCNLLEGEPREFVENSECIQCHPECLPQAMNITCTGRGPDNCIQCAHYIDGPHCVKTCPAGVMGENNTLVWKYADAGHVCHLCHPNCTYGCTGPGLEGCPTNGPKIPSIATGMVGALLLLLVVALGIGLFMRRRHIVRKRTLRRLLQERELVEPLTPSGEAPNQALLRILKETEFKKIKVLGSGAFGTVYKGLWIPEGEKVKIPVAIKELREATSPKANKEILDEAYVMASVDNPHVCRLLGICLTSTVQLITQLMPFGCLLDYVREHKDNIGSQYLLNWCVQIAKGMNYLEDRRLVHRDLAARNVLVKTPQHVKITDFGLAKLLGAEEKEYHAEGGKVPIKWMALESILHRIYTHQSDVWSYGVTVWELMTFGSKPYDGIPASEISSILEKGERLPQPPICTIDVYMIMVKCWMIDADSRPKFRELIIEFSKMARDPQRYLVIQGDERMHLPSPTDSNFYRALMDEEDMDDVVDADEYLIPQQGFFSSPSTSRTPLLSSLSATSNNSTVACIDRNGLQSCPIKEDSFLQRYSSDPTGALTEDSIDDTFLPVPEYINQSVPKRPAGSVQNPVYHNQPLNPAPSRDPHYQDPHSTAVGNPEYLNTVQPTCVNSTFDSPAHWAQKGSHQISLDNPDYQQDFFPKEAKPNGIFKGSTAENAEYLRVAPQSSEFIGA
Chain of Left-right determination factor 2 (Homo sapiens) (O00292 whole entry, looked up): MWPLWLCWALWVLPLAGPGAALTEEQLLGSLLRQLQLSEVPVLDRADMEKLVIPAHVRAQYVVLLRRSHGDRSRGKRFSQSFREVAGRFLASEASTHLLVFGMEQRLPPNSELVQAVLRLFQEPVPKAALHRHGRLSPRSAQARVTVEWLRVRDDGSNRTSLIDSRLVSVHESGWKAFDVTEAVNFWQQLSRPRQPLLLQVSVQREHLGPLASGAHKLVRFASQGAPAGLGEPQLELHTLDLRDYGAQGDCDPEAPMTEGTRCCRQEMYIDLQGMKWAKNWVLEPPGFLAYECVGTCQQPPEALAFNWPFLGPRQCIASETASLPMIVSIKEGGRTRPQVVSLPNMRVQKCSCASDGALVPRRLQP
Chain of Follistatin-related protein 3 (Homo sapiens) (O95633 whole entry, looked up): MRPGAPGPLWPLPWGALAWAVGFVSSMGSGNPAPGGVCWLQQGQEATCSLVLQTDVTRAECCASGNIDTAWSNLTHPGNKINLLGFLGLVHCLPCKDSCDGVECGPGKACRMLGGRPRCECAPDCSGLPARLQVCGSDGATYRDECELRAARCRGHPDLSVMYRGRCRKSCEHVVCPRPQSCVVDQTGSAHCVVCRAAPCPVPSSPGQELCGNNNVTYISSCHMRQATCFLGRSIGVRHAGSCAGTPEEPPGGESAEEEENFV

For the molecule `COc1cccc([C@@H]2Oc3ccc(Br)cc3C(=O)[C@H]2O)c1`, the composite z-score was 0.237 in experiment [1]; -0.257 in experiment [2]; -0.423 in experiment [3]; 1.19 in experiment [5]; 0.101 in experiment [6]; 0.312 in [7]. The composite z-score was 0.892 in [8]; 0.221 in [9]; 0.287 in [10]; 0.0288 in experiment [11]; 0.171 in experiment [13]; 0.042 in experiment [14]. Also, the composite z-score in experiment [15] was -0.246; in experiment [16], -0.124; in [17], -0.243; in experiment [18] it was -0.257; in experiment [19], 0.43; in [20] it was 0.599. Further, the z-score was -1.7 (inactive) in experiment [4] and 3.55 in [12].
`COC(=O)[C@H](C)NC(=O)CCC1CC(OC(=O)NCCc2ccc(F)cc2)CC2(CCCC(COC(=O)NCCc3ccc(Cl)cc3)O2)O1` (stereo not given in full): the composite z-score in experiment [1] was 0.316; in experiment [2], 0.0144; in [3], -0.615; in experiment [5], 1.07; in experiment [6], 0.987; in experiment [7], 0.344. The composite z-score amounted to 1.29 in experiment [8]; 1.05 in [9]; 0.0063 in experiment [10]; 1.29 in [11]; 1.2 in [13]; 0.922 in experiment [14]. The composite z-score in experiment [15] was 0.232; in [16] it was -0.224; in experiment [17], -0.138; in [18], -0.299; in experiment [19], 0.428; in [20] it was 0.763. The z-score is -0.137 (inactive) in [4] and -0.0845 in experiment [12].
As for `C#C[C@@H](CC)O[Si](C#Cc1ccc(Oc2ccccc2)cc1)(C(C)C)C(C)C`, the composite z-score is 0.301 in experiment [1]; -0.137 in experiment [2]; -0.225 in experiment [3]; 0.706 in experiment [5]; 0.777 in experiment [6]; 0.185 in [7]. Besides, the composite z-score in experiment [8] was 0.773; in experiment [9] it was 0.125; in [10], 0.0324; in experiment [11] it was 1.1; in [13] it was 0.341; in experiment [14], -0.0885. Further, the composite z-score was -0.657 in [15]; -0.0963 in experiment [16]; -0.0533 in experiment [17]; -0.254 in experiment [18]; 0.368 in [19]; 0.0826 in experiment [20]. In addition, the results for the z-score in [4] and in experiment [12] were -1.17 (inactive) and -0.715, respectively.
`C[C@@H]1CCC2C(=O)N(Cc3ccccc3)C[C@@H](O)CN2[C@H]1c1ccc(Br)cc1` (stereo not given in full): the composite z-score in experiment [1] is 0.892; in experiment [2] it was -0.276; in [3], -0.441; in [5], 0.91; in experiment [6] it was 0.104; in experiment [7], -0.0897. For the same molecule, the composite z-score worked out at 0.078 in experiment [8]; 0.228 in experiment [9]; 0.203 in experiment [10]; 0.671 in experiment [11]; 0.149 in experiment [13]; 0.102 in [14]. In addition, the composite z-score in [15] is -0.28; in experiment [16], -0.169; in [17] it was -0.138; in [18], -0.0675; in experiment [19], 0.199; in [20], 0.0711. The z-score in experiment [4] was -1.89 (inactive); in [12] it was 0.344.
As for `CN(C)CCCNC(=O)[C@@H]1c2ccccc2C(=O)N(Cc2ccccc2)[C@H]1c1ccc(CO)cc1`, the composite z-score in experiment [1] was 0.0072; in experiment [2], 0.189; in experiment [3], 0.341; in experiment [5], -0.952; in experiment [6], -0.383; in experiment [7] it was -0.254. Moreover, the composite z-score in [8] is 0.433; in experiment [9], -0.354; in experiment [10], 1.33; in [11] it was -0.176; in experiment [13], 0.186; in experiment [14], -0.177. Besides, the composite z-score was -0.981 in experiment [15]; -0.0527 in experiment [16]; -0.281 in [17]; 0.366 in [18]; -0.668 in experiment [19]; -0.261 in experiment [20]. Further, the z-score in [4] is -0.00771 (inactive); in [12], -1.24.
`CCN1C(=O)[C@H]2[C@H]3[C@H](O)[C@H](O)CC(=NOC(C)CN4CCCCc5nc(C)c(C)cc54)[C@@H]3CC[C@H]2C1=O` (stereo not given in full): the composite z-score was 0.438 in experiment [1]; -0.206 in [2]; -0.667 in experiment [3]; 0.471 in experiment [5]; 0.606 in experiment [6]; 0.78 in [7]. The composite z-score in experiment [8] is 0.756; in experiment [9], 0.78; in [10], 0.834; in experiment [11], -0.504; in experiment [13] it was 0.905; in experiment [14], -2.14. The composite z-score is -1.31 in [15]; -0.184 in experiment [16]; 0.0796 in experiment [17]; -0.0489 in experiment [18]; -0.401 in [19]; -0.294 in experiment [20]. Besides, the z-score in experiment [4] was 0.279 (inactive); in [12], -1.17.
